CtBP-E1A blk = inhibitors of CtBP/E1A interaction | AlphaScreen GST-E1A/His-CtBP binding, 1536-well; hits give low values | activity change, % (concentration not given with the values) | hit rate 0.49% among 340,000 | AID 651724; in the data active means activity change below about -65%; inconclusive means mostly about -30% to -63%; further: on the % scale 0 is the no-effect control and ±100 the full control effect
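AlphaScreen with 125 nM GST-E1A and 125 nM His-CtBP (5X stocks) in Tris pH 8.0, 300 mM NaCl, BSA, Tween 20, TCEP. Compounds preincubated 2 h at 37 deg C, then glutathione donor/nickel acceptor beads added for 1 h at 37 deg C in dark.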
HP1b binding inh = inhibitors of HP1-beta chromodomain binding to methylated histone tails; P83916; AlphaScreen HP1-beta / biotin-H3K9me3 peptide binding; Potency, µM (series often up to 114 µM), for inactives: top-dose activity change, negative = inhibition, actives largely listed as inhibitors; hit rate 0.56% among 390,000; AID 540317; further: potency means the concentration at half of the fitted maximal effect; nearly all actives have a fitted effect of over 70% in size
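Compound inhibition of the preformed complex between 50 nM HP1-beta and 50 nM biotinylated H3K9me3 peptide was read by AlphaScreen. Buffer was PBS pH 7.4 with 0.01% Tween-20. Incubations ran 30 min at room temperature, with 10 ug/mL donor/acceptor beads.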
BAZ2B inh = inhibitors of human BAZ2B bromodomain | Q9UIF8 | AlphaScreen BAZ2B-H3K14Ac peptide displacement | Potency, µM (series often up to 114 µM), inactives show at the highest dose activity change, negative = inhibition, hits mostly inhibitors | hit rate 4.4% among 360,000 | AID 504333; further: potency means the concentration at half of the fitted maximal effect; on the % scale 0 is the no-effect control and ±100 the full control effect; nearly all actives have a fitted effect of over 60% in size
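Multi-concentration screen (max 110 uM) measuring displacement of acetylated histone H3 peptide from BAZ2B by AlphaScreen, using 50 nM protein, 50 nM peptide and 10 ug/mL streptavidin donor plus Ni-chelate acceptor beads.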
Six1-Eya2 blk = blocks human Six1 binding to Eya2 | Q15475+O00167 | AlphaScreen GST-Six1/His-Eya2 binding, biochemical; hits give low values | activity change, % (concentration not given with the values) | hit rate 0.56% among 360,000 | AID 651725; in the data active means activity change below about -65%; inconclusive means mostly about -30% to -63%; further: on the % scale 0 is the no-effect control and ±100 the full control effect
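AlphaScreen with GST-Six1 and His-Eya2 (5X mix: 250 nM and 500 nM), glutathione donor and nickel acceptor beads; buffer 50 mM Tris pH 8.0, 300 mM NaCl, 1 mM TCEP; 1 h at 37 C in the dark.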
JMJD2A Tudor inh = blocks the human JMJD2A Tudor domain; O75164; AlphaScreen JMJD2A-Tudor / H3K4me3 peptide binding; Potency, µM (top dose mostly 114 µM), for inactives: top-dose activity change, negative = inhibition, actives largely listed as inhibitors; hit rate 4.4% among 390,000; AID 504339; further: potency means the concentration at half of the fitted maximal effect; on the % scale 0 is the no-effect control and ±100 the full control effect; nearly all actives have a fitted effect of over 50% in size
G9a inh = G9a (human) methyltransferase inhibition | G9a H3K9 monomethylation, AlphaScreen, 2 h | Potency, µM (series often up to 102 µM), for inactives: at the top dose activity, negative = inhibition, usual class: inhibitors | hit rate 8.8% among 350,000; further: potency means the concentration at half of the fitted maximal effect; on the % scale 0 is the no-effect control and ±100 the full control effect; nearly all actives have a fitted effect of over 75% in size
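Quantitative HTS format: methyltransferase activity on a biotin-tagged H3K9 peptide is measured by AlphaScreen, using a rabbit anti-monomethyl-H3K9 antibody with streptavidin donor and anti-IgG acceptor beads. Final levels are 20 nM enzyme, 500 nM peptide, 20 uM SAM; 2 h RT.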
The depositor's hits bear a star; u = inconclusive; x = no result given; ! = not confirmed by another sample; [ ] = dose if it differs, or a comment. This is a sample that favours compounds with a hit; in the whole collection about 10% have one here. Unless noted, the call rests on the fitted dose curve; in most records, active means well fitted inhibition curve with a large enough effect; inconclusive means small, poorly fitted or top-dose-only effect; inactive means no such curve, though single readings can be large or run the other way.

SMILES | CtBP-E1A blk | HP1b binding inh | BAZ2B inh | Six1-Eya2 blk | JMJD2A Tudor inh | G9a inh
COC(=O)c1cccc(Nc2c(-c3ccc(O)c(OC)c3)nc3nc[nH]n23)c1 | x | u | -22.8% | x | -32.7% | u
CCc1ccc(/C=C(/C#N)C(N)=S)s1 | -0.3 | 17.6% | u | 17.4 | -16.8% | u
COc1ccc(/C=c2\s/c(=C/C(=O)c3ccc(C)cc3)[nH]c2=O)c(OC)c1 | 2.2 | 7.7% | -3.4% | 2.8 | -15.7% | -14.7%
Cc1ccc(CSc2nnc(-c3ccncc3)n2C)cc1 | 2.0 | 46.6% | u | -1.9 | 89.1µM* | -10.3%
CCCN1C(=O)/C(=C/c2ccc(C)o2)NC1=S | x | x | u | x | x | 7.94µM*
Cc1ccc(CNC(=O)CCCC(=O)Nc2cc(C)on2)cc1 | -3.7 | u | -6.6% | 6.4 | 15.8µM* | x
COc1cccc(C(=O)/C=C/Nc2ccc(S(=O)(=O)Nc3cc(OC)nc(OC)n3)cc2)c1 | -28.9 | 15.5% | u | u | -20.2% | 79.4µM*
O=C(CCCN1C(=O)/C(=C/c2ccc(F)cc2)SC1=S)NCCCn1ccnc1 | -19.1 | u | 22.4µM* | -10.4 | u | u
CCOC(=O)Cn1c(=O)n(C2CCCCC2)c2nc(-c3ccc(CC)cc3)nc(C(N)=O)c21 | x | 16.2%[57 µM] | -1.2% | x | -11.5% | 9.8%[59 µM]
COc1ccc(N2CCN(S(=O)(=O)CCNC(=O)c3ccc(Br)o3)CC2)cc1 | -4.0 | 25.3% | -5.8% | -0.5 | -16.7% | 79.4µM*
Cc1ccc(Cl)cc1N(C)C(=O)c1noc2c1CCCCC2 | x | 8.3% | 11.0%[57.1 µM] | x | -4.2% | -2.3%[59 µM]
O=C(CN1CCOCC1)Nc1ccc(Br)cc1 | 9.9 | 41.2% | -1.7% | 2.8 | 1.7% | 16.4%
Cc1ccc2[nH]c(O)c(N=Nc3ccccc3C)c2c1 | -1.2 | 70.8µM* | u | 13.3 | u | 8.91µM*
CCc1cccc(NC(=O)Cn2c(=O)n(CC3CCC(C(=O)NC)CC3)c(=O)c3sccc32)c1 (stereo not drawn) | x | -9.0% | -4.2% | x | -20.0% | 3.2%[59 µM]
COc1ccccc1CNc1ncncc1-c1ccccc1OC | x | x | x | x | x | -25.1%[0.501 µM]
CN(Cc1ccc(F)cc1)C(=O)c1sccc1-c1ccccc1 | 1.1 | 53.6% | u | 2.0 | 27.2% | 39.8µM*
O=S(=O)(NCc1ccccn1)c1cccc2nsnc12 | 2.6 | 27.0% | u | 1.5 | u | 20µM*
COc1ccc(NC(=O)Cn2ccn(-c3ccc(C)c(C)c3)c(=O)c2=O)cc1Cl | x | 21.7% | -10.7% | x | 28.9% | 1.4%[59 µM]
COc1cc(CN(C(=O)COc2ccc(Cl)cc2)c2ccccn2)cc(OC)c1OC | x | 42.6% | -5.7% | x | -8.6% | -26.4%[59 µM]
COC(=O)Cc1c(C)c2ccc3c(c2oc1=O)CN(Cc1ccccc1Cl)CO3 | x | 34.2% | -34.0% | x | u | -26.3%[59 µM]
COc1cc(/C=C(\C#N)c2nc3ccc(C)cc3[nH]2)cc([N+](=O)[O-])c1O | -74.6* | 35.5µM* | 12.6µM* | -72.8* | 39.8µM* | x
CCOC(=O)Cn1c(=O)oc2cc(S(=O)(=O)N3CCN(c4cccc(Cl)c4)CC3)ccc21 | x | 29.3% | u | x | -9.4% | u
CN(CC(=O)Nc1cccc(F)c1)C(=O)c1ccc(N2CCCC2)c([N+](=O)[O-])c1 | -6.8 | -21.6% | u | -16.6 | u | 50.1µM*
N#Cc1nc(COc2ccccc2Cl)oc1N1CCCCCC1 | -8.5 | u | u | -14.4 | -20.6% | -5.0%[59 µM]
O=C(CNC(=O)C(c1ccccc1)c1ccccc1)OCC(=O)c1cccc2ccccc12 | x | 13.2%[57 µM] | x | x | -14.6%[57.1 µM] | x
CN(Cc1cccnc1)Cc1c(C(=O)N2CCc3ccccc3C2)nc2ccc(Cl)cn12 | -9.1 | 30.5% | -23.2% | -3.2 | -21.4% | 50.1µM*

Compound activity: PubChem, National Center for Advancing Translational Sciences (NCATS)
